These results are taken from PubChem BioAssay (NCATS).

SMILES strings stand for the structures. “And” between values parts separate entries of the source, which are not always exact repeats. Equal entries are not always repeated. Records with an inconclusive call do not appear. The source made the active and inactive calls. Calls follow the shape of the dose curve; as a rule, active = well fitted curve in either direction with a large enough effect (not every such curve was filed as active); inconclusive = small, poorly fitted or top-dose-only effect, or another doubt; inactive = flat fitted curve, though single readings scatter.
% is scaled to controls: 0 for no effect and ±100 for the full control effect.

One experiment in a line: AP1 Signaling Pathway (AID 357).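 Also: ME-180 reporter cells stimulated with EGF at its EC50 level.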 The following applies: ME-180 AP-1-bla reporter, EGF-induced, beta-lactamase ratio, 5 h; at 17.2 µM (top of the series). From the text:
NCGC Assay Overview: Activator protein-1 (AP-1), a transcription factor, plays an important role in tumor genesis by regulating genes involved in cell proliferation, differentiation, apoptosis, and angiogenesis. AP-1 activity is induced by a complex network of signaling pathways that involves extracellular signals, such as growth factors. The AP-1 protein complex formed from c-Fos and c-Jun binding to the AP-1 response element results in transcriptional activation of genes containing such elements within their promoter. Low molecular weight molecules have been discovered and developed to modulate various components of these signaling pathways, for example, MAP kinase inhibitors. However, many points of pathway modulation remain untested due to the lack of chemical probes making this signaling locus of general interest. Using a beta-lactamase reporter-gene under control of the AP-1 response element, a cell-based assay [CellSensor(TM) AP-1-bla ME-180 developed by Invitrogen Corp.] was used to measure EGF-induced signaling. Library compounds were measured for their ability to modulate positively or negatively the action of EC50 EGF on reporter gene activity. Compounds were screened in a titration series in 1536-well format. Positive and negative modulators were identified based on the AC50 values derived from the screening data.
NCGC Assay Protocol Summary: 2500 cells/5uL in Opti-MEM medium containing 0.5% dialyzed FBS, 0.1 mM NEAA, 1 mM sodium pyruvate and 10 mM HEPES was dispensed into 1536-well plates and cells were cultured at 37 degrees Celsius overnight. […] After centrifugation at 1000 rpm for 2 seconds the plates were incubated at 37 degrees Celsius for 5 hours. 1 uL of CCF4-dye mixture was added to each well. After incubated at room temperature for 2.5 hours the plates were measured on an EnVision plate reader at Excitation 405nm, Emission1=460nm and Emission 2=530nm. The %Activity was determined from the ratio of 460nm/530nm.
Turning to `NC(N)=NCCCCN=C(N)N`, the activity change, negative = inhibition was 10.4% (inactive).

Staying with this experiment, now noted: ME-180 AP-1-bla reporter, EGF-induced, beta-lactamase ratio, 5 h; at 17.2 µM (top of the series) unless noted.
As to `CN1CCCN(C(c2ccccc2)c2ccc(Cl)cc2)CC1` (configuration not stated), the activity change, negative = inhibition was 14.9% (inactive).

On to `CC(NCCC(c1ccccc1)c1ccccc1)c1ccccc1` (configuration not stated), for which the activity change, negative = inhibition is 12.2% (inactive).

As to `CN(C)c1cc2c(Nc3ccc4c(cnn4Cc4ccccc4)c3)ncnc2cn1`, the activity change, negative = inhibition was -107% [at 38 µM] (active).

On to `C[C@]12CCC(=O)C=C1CC[C@@H]1[C@@H]2[C@@H](O)C[C@@]2(C)[C@H]1CC[C@]2(O)C(=O)COC(=O)CCC(=O)O`, for which the activity change, negative = inhibition is -1.32% (inactive) and 11.9% (inactive).

As for `CN(C(=O)C(Cl)Cl)c1ccc(OC(=O)c2ccco2)cc1`, the activity change, negative = inhibition was 4.41% (inactive) and 1.4% (inactive).

As for `CC1(C)O[C@@H]2C[C@H]3[C@@H]4C[C@H](F)C5=CC(=O)C=C[C@]5(C)[C@@]4(F)[C@@H](O)C[C@]3(C)[C@]2(C(=O)CO)O1`, the activity change, negative = inhibition is -7.62% (inactive).

With `C[N+](C)(C)CCO`, the activity change, negative = inhibition was 0.911% [at 38 µM] (inactive).

On to `CC1(C)O[C@@H]2C[C@H]3[C@@H]4CCC5=CC(=O)C=C[C@]5(C)[C@@]4(F)[C@@H](O)C[C@]3(C)[C@]2(C(=O)CO)O1`, for which the activity change, negative = inhibition was 4.43% (inactive).

Regarding `CC(=O)Nc1c(I)c(NC(C)=O)c(I)c(C(=O)O)c1I`, the activity change, negative = inhibition was -1.8% (inactive).

As for `COc1ccccc1N1CCN(CCN2C(=O)CC3(CCCC3)CC2=O)CC1`, the activity change, negative = inhibition is -25.1% [at 38 µM] (inactive).

As for `CCN(CC)CCOc1ccc(/C(=C(\Cl)c2ccccc2)c2ccccc2)cc1`, the activity change, negative = inhibition was 9.05% (inactive).

For `O=C(O)/C=C(\CC(=O)O)C(=O)O`, the activity change, negative = inhibition was 3.65% [at 7.69 µM] (inactive).

Take `OC(CCCN1CCCCC1)(c1ccccc1)c1ccccc1`: the activity change, negative = inhibition was 26.6% (inactive).

For `O=C1NC(c2cccc([N+](=O)[O-])c2)=CCN1c1ccccc1O`, the activity change, negative = inhibition is -12.2% [at 38 µM] (inactive).

With `CC(=O)[C@@]1(O)CC[C@H]2[C@@H]3C[C@H](C)C4=CC(=O)CC[C@]4(C)[C@H]3CC[C@@]21C`, the activity change, negative = inhibition was 16% (inactive).

As to `Cc1ncc(CO)c(CO)c1O`, the activity change, negative = inhibition was -2.02% (inactive).

On to `Brc1ccc([C@H]2CN3CCSC3=N2)cc1`, for which the activity change, negative = inhibition was 10.4% [at 38 µM] (inactive).

On to `OCCOCCN1CCN(C(c2ccccc2)c2ccc(Cl)cc2)CC1` (configuration not stated), for which the activity change, negative = inhibition is 3.37% (inactive).

For the molecule `O=C(CCCCC(=O)Nc1c(I)cc(I)c(C(=O)O)c1I)Nc1c(I)cc(I)c(C(=O)O)c1I`, the activity change, negative = inhibition was 2.09% (inactive).

Consider `CCCCCC(=O)O[C@]1(C(C)=O)CC[C@H]2[C@@H]3CCC4=CC(=O)CC[C@]4(C)[C@H]3CC[C@@]21C`, for which the activity change, negative = inhibition was -2.44% (inactive).

For `O=C(O)c1ccccc1S`, the activity change, negative = inhibition is -3.14% (inactive).

Take `CC(=O)OCC[N+](C)(C)C`: the activity change, negative = inhibition was -2.55% (inactive).

For `C[C@H]1C[C@@H]2[C@H]([C@@H](O)C[C@@]3(C)[C@H]2CC[C@]3(O)C(=O)CO)[C@@]2(C)C=CC(=O)C=C12`, the activity change, negative = inhibition is 4.57% (inactive).

Regarding `CCCC(=O)O[C@]1(C(=O)CCl)[C@@H](C)C[C@H]2[C@@H]3CCC4=CC(=O)C=C[C@]4(C)[C@@]3(F)C(=O)C[C@@]21C`, the activity change, negative = inhibition was 2.19% (inactive).

Take `CCOC(=O)NNc1nncc2ccccc12`: the activity change, negative = inhibition is -6.72% (inactive).

The same experiment, now with this note: ME-180 (cervical carcinoma) AP-1-bla reporter, EGF-induced, beta-lactamase ratio, 5 h; at 38 µM (top of the series).
On to `NC(N)=NCCCCN=C(N)N`, for which the activity change, negative = inhibition was -0.239% (inactive).
